Screening data (PubChem BioAssay)
An excerpt weighted towards active compounds, which were near 3.5% of everything screened.
GPR151 activ: activators of human GPR151, primary screen, cell-based, PathHunter beta-arrestin, luminescence; 1% of 650,000 active; AID 1508602, 2020; G-protein coupled receptor 151 (Homo sapiens), Q8TDV0; PathHunter beta-arrestin GPR151 cells; activation, % at 11.2 µM; in the data active = activation above about 4.9%;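 also: 0% = median of compound wells and 100% = cells with positive control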
MITF inh: MITF inhibitors, primary screen, biochemical, AlphaScreen, human; Microphthalmia-associated transcription factor (Homo sapiens), O75030; AlphaScreen MITF homodimerization, bead proximity signal; inhibition, % at 2.6 µM; 0.91% of 650,000 active; in the data active = inhibition above about 50%;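 also: 0% = vehicle wells with protein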
TEAD-YAP block: TEAD-YAP interaction inhibition, primary screen, TEAD-YAP interaction inhibitor project, luminescence, HEK-TIYL cells; inhibition, % at 9.12 µM; 1.4% of 640,000 active; TEAD-Gal4/YAP UAS-luciferase luminescence; AID 1259422, 2018; in the data active = inhibition above about 32%;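 also: 0% = median of test compound wells and 100% = reference inhibitor wells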
FBW7 act: FBW7 E3 ligase activators, primary screen, biochemical, AlphaScreen, human; AlphaScreen FBW7–phospho-cyclin E peptide binding, activator screen; normalized activity (activation), % at 26.1 µM; 0.13% of 650,000 active; AID 1259310, 2017; in the data active = normalized activity above about 1.9%;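 also: purified mutant Fbw7 with reduced substrate affinity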
GPR151 confirm: GPR151 activators, triplicate retest, confirmation, cell-based, PathHunter beta-arrestin, luminescence. shares compounds with GPR151 activ. GPR151 PathHunter beta-arrestin cells, 90 min; % of EA-reagent control over plate median. activation, % at 11.2 µM. 6,700 tested, under 10 active. AID 1508609, 2020;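 active = mean percent activation across replicates above the confirmation screen cutoff of 4.91%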
GPR119 counter: GPR119 activators in beta-arrestin cells, counter-screen for GPR151 activator project, cell-based, PathHunter beta-arrestin, luminescence, triplicate; shares compounds with GPR151 activ; 90 min; 0 = compound-well median, 100 = enzyme-acceptor control; activation, % at 11.2 µM; 0.3% of 6,700 active;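 active = mean percent activation in the counterscreen above 29.09%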;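 also: counterscreen on off-target GPR119 to flag nonselective hits from the GPR151 activator screen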
Target sequence (Q8TDV5 whole entry, looked up): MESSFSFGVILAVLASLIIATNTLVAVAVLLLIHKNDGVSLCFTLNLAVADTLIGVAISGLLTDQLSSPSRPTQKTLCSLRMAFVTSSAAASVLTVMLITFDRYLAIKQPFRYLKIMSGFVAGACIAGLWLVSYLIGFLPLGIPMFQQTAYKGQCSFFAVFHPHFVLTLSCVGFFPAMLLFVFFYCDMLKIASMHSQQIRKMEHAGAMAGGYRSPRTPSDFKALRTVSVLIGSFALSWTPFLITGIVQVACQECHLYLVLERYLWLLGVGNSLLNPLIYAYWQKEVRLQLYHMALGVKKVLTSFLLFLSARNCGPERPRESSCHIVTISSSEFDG
The depositor's hits bear a star.

`CC(C)CCN1C(=O)C(C)(C)COc2cc(NC(=O)c3ccc4c(c3)OCO4)ccc21` gave GPR151 activ 5.6*, MITF inh 8.8, TEAD-YAP block -9.8, FBW7 act 0.0, GPR151 confirm 2.9 and GPR119 counter 1.6.
CNC(=O)/C(C#N)=C/c1ccc(-c2nc3ccccc3s2)o1 was read as GPR151 activ 5.5*, MITF inh -5.5, TEAD-YAP block -58.4, FBW7 act -0.2, GPR151 confirm -0.7 and GPR119 counter -1.5.
Screening CC12CCC(C(C)(C)O)C(CC(=O)O1)C2 (stereo not drawn) returned GPR151 activ -1.5, MITF inh 19.0, TEAD-YAP block 8.5 and FBW7 act 0.3.
For Cc1ccn2cc(-c3cc4ccccc4oc3=O)nc2c1 the results were GPR151 activ -7.4, MITF inh 4.4, TEAD-YAP block -22.7 and FBW7 act 0.7.
Screening CC(=O)N1CCC(N(C(=O)C2CCN(c3ccc(C(F)(F)F)cn3)CC2)C2CC2)CC1 returned GPR151 activ 5.5*, MITF inh 16.4, TEAD-YAP block -2.7, FBW7 act -0.2, GPR151 confirm -0.6 and GPR119 counter -3.3.
`Cc1ccc(NC(=O)C(=O)NCC(c2ccc3c(c2)OCO3)N2CCN(C)CC2)c(C)c1` (stereo not drawn) gave GPR151 activ 6.5*, MITF inh 0.9, TEAD-YAP block -13.4, FBW7 act -0.2, GPR151 confirm -0.3 and GPR119 counter -6.7.
`O=C1C(=O)N(CCN2CCOCC2)C(c2cccnc2)/C1=C(/O)c1ccc(Br)cc1` (stereo not drawn) gave GPR151 activ -0.6, MITF inh 1.6, TEAD-YAP block -5.4 and FBW7 act 0.4.
Screening O=[N+]([O-])c1ccc(CN2CCC(O)CC2)cc1 returned GPR151 activ -0.9, MITF inh 17.8, TEAD-YAP block -6.0 and FBW7 act 0.0.
For C/C(=C\c1ccccc1)CN1CCC(C(=O)NC(C)C)CC1 the results were GPR151 activ 5.1*, MITF inh 44.0, TEAD-YAP block 10.4, FBW7 act 0.1, GPR151 confirm -0.8 and GPR119 counter -5.3.
For Cc1cc(NC(=O)c2cccs2)cc(C)c1OCC(=O)N1CCOCC1 the results were GPR151 activ 5.2*, MITF inh -11.4, TEAD-YAP block -15.8, FBW7 act 0.0, GPR151 confirm 0.4 and GPR119 counter -2.4.
`O=C(c1ccc2c(=O)n(CCc3ccccc3)c(SCc3cccc([N+](=O)[O-])c3)nc2c1)N1CCCC1` gave GPR151 activ 1.9, MITF inh 18.3, TEAD-YAP block 9.9 and FBW7 act 0.0.
O=C(CCCC(=O)N/N=C/c1cccc([N+](=O)[O-])c1)N/N=C/c1cccc([N+](=O)[O-])c1 was read as GPR151 activ 14.1*, MITF inh -8.4, TEAD-YAP block 6.1, FBW7 act 0.1, GPR151 confirm 0.6 and GPR119 counter 2.3.
`COc1ccc(/C=C2\N=C(c3cccc(I)c3)OC2=O)cc1[N+](=O)[O-]` gave GPR151 activ 14.4*, MITF inh -4.2, TEAD-YAP block 0.6, FBW7 act -0.2, GPR151 confirm 1.4 and GPR119 counter -6.1.
For CCC(CC)C(=O)Nc1ccc(S(=O)(=O)N2CCC(c3nc4ccccc4[nH]3)CC2)cc1 the results were GPR151 activ -0.1, MITF inh 16.1, TEAD-YAP block 12.5 and FBW7 act 0.0.
For CCn1c(=O)cc(OCC(=O)NCCCN2CCOCC2)c2ccccc21 the results were GPR151 activ 0.8, MITF inh 0.9, TEAD-YAP block 1.1 and FBW7 act -0.3.
For CC(=O)C1=C(O)C(=O)N(c2nccs2)C1c1ccccc1[N+](=O)[O-] (stereo not drawn) the results were GPR151 activ 3.3, MITF inh 37.2, TEAD-YAP block 4.1 and FBW7 act 0.1.
Screening Cc1ccc(NC(=O)CSCc2ccc(Cl)cc2)c(C)c1 returned GPR151 activ 0.0, MITF inh -5.5, TEAD-YAP block -5.0 and FBW7 act -0.1.
COc1ccccc1/C=C(/C(=O)OCC(N)=O)c1ccccc1 was read as GPR151 activ 0.5, MITF inh -0.9, TEAD-YAP block 7.2 and FBW7 act 0.1.
CCOc1cc(/C=C2\N=C(c3ccccc3Br)OC2=O)cc(Br)c1OC(C)=O was read as GPR151 activ -2.0, MITF inh -3.1, TEAD-YAP block 2.8 and FBW7 act 0.2.
